This passage reports Potency and outcome results from PubChem BioAssay (Tox21).

Several values for one entry are separate records, joined by “and”; a condition that tells them apart may be missing. Identical values can stand only once. Inconclusive results are not listed. A structure can be active in one record and inactive in another. Activity calls are given as the source filed them. Unless noted, calls come from the whole dose curve; as a rule, active = well fitted curve in the direction sought with a large enough effect in the repeat runs; inconclusive = weak or mixed curves; inactive = no such curve, though single readings can be large; an effect the other way counts as inactive or inconclusive.

The nature of assay [1]: qHTS assay to identify aromatase inhibitors - cell viability counter screen (AID 743084).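 Note: cells stimulated with testosterone during compound exposure; nearly all actives have a fitted effect of over 55% in size.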 Note: potency is the fitted concentration of half-maximal effect. A general note: Quantitative high-throughput screening tests each substance at several concentrations.
The target in assay [2] is Aryl hydrocarbon receptor (Homo sapiens) (UniProt P35869). The experiment in a line: qHTS assay to identify small molecule that activate the aryl hydrocarbon receptor (AhR) signaling pathway (AID 743085).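 For activation: HG2L7.5c1 human HepG2 liver cells with stably integrated DRE-driven firefly reporter; series mostly up to about 70 µM.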 Note: nearly all actives have a fitted effect of over 15% in size. Note: potency is the fitted concentration of half-maximal effect. Put shortly: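 Reporter assay in engineered HepG2 line HG2L7.5c1, whose plasmid carries twenty dioxin responsive elements upstream of firefly luciferase. Treatment lasted 24 h at 37C; ONE-Glo luminescence gauged induction.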

The nature of assay [3]: qHTS assay to identify small molecule that activate the aryl hydrocarbon receptor (AhR) signaling pathway - cell viability counter screen (AID 743086). Note: series mostly up to about 70 µM; nearly all actives have a fitted effect of over 45% in size. The gist of the method: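 Cytotoxicity counter screen: CellTiter-Fluor signal (30 min, 37 C) in 4000 HepG2 cells/well carrying the DRE-luciferase reporter, following 24 h compound exposure at 37 C.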
The nature of assay [4]: qHTS assay to identify small molecule antagonists of the peroxisome proliferator-activated receptor gamma (PPARg) signaling pathway - cell viability counter screen (AID 743194). Note: nearly all actives have a fitted effect of over 55% in size. The gist of the method:
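Viability was measured as CellTiter-Glo luminescence in GeneBLAzer PPARg UAS-bla HEK293H cells. These cells had been exposed 17 h at 37 C to compounds together with rosiglitazone at 50 nM final, with the beta-lactamase readout taken in the same wells.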

Assay [5] in a line: qHTS assay for small molecule agonists of the antioxidant response element (ARE) signaling pathway (AID 743202; active = well fitted activation curve with a large enough effect in the signal ratio in the repeat runs, not every such curve was filed as active; the % refers to the signal ratio; note: potency is the fitted concentration of half-maximal effect). The gist of the method:
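After 16 hours of compound treatment at 37 C, HepG2 cells with a stably integrated ARE-driven beta-lactamase reporter were loaded 2 hours at room temperature with LiveBLAzer B/G FRET substrate and fluorescence intensity measured.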

A short description of assay [6]: qHTS assay for small molecule agonists of the antioxidant response element (ARE) signaling pathway - cell viability counter screen (AID 743203; calls by dose curve; note: nearly all actives have a fitted effect of over 55% in size). Put shortly: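 ATP content via CellTiter-Glo luminescence served as the viability measure. Cells: ARE-bla HepG2, 2,000 per well. Exposure: 16 hrs, 37C/5% CO2.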
Assay [7] is described as follows: qHTS assay for small molecule activators of the heat shock response signaling pathway - cell viability counter screen (AID 743209). Note: nearly all actives have a fitted effect of over 50% in size. The gist of the method:
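Compounds dissolved in DMSO were added to overnight-plated HSE-bla HeLa cells and left 5 h at 37 C. Cell viability was quantified by luminescence using CellTiter-Glo.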

A short description of assay [8]: qHTS assay for small molecule activators of the heat shock response signaling pathway (AID 743210; active = well fitted activation curve with a large enough effect in the signal ratio in the repeat runs, with a control signal flat, not every such curve was filed as active; the % refers to the signal ratio; note: potency is the fitted concentration of half-maximal effect; for activation: series mostly up to about 63 µM). The gist of the method:
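Compound exposure lasted 5 h at 37 C in HeLa cells carrying a heat-shock-element-driven beta-lactamase reporter. Read-out: fluorescence intensity after 2.5 h room-temperature loading with LiveBLAzer B/G FRET substrate.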

Assay [9] concerns the target Peroxisome proliferator-activated receptor gamma (Homo sapiens) (UniProt P37231). The assay is described as follows: qHTS assay to identify small molecule agonists of the peroxisome proliferator-activated receptor gamma (PPARg) signaling pathway (AID 743094; active = well fitted activation curve with a large enough effect in the signal ratio in the repeat runs, not every such curve was filed as active; the % refers to the signal ratio). Put shortly: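 Agonism was assessed in a beta-lactamase reporter system, HEK293H cells with a stably integrated UAS-bla construct under PPARg control; the 17 h treatment at 37C preceded a 1 h room-temperature FRET substrate read.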

For assay [10] the target is unchanged. The assay is described as follows: qHTS assay to identify small molecule antagonists of the peroxisome proliferator-activated receptor gamma (PPARg) signaling pathway (AID 743191; calls by dose curve; note: nearly all actives have a fitted effect of over 30% in size; note: potency is the fitted concentration of half-maximal effect). Put shortly: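 Beta-lactamase reporter under UAS control in HEK293H PPARg-bla cells; compound treatment 17 h at 37C. Read-out: fluorescence intensity after 1 h room-temperature incubation with LiveBLAzer B/G FRET substrate.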

Peroxisome proliferator-activated receptor gamma (Homo sapiens), sequence (P37231 whole entry, looked up): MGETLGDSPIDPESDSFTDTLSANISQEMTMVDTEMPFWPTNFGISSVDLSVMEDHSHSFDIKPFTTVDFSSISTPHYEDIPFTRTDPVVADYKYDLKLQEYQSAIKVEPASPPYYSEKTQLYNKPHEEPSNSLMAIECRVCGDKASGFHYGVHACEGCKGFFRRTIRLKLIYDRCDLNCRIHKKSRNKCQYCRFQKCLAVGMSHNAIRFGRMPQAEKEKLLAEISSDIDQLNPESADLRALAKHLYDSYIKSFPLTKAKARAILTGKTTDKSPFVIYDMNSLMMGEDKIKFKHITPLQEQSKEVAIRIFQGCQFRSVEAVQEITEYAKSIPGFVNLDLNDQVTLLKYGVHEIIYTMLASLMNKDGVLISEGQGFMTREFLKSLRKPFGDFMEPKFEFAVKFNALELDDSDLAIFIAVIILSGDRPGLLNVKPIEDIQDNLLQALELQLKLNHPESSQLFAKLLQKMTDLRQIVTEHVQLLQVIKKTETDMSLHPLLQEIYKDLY
Aryl hydrocarbon receptor (Homo sapiens), sequence (P35869 whole entry, looked up): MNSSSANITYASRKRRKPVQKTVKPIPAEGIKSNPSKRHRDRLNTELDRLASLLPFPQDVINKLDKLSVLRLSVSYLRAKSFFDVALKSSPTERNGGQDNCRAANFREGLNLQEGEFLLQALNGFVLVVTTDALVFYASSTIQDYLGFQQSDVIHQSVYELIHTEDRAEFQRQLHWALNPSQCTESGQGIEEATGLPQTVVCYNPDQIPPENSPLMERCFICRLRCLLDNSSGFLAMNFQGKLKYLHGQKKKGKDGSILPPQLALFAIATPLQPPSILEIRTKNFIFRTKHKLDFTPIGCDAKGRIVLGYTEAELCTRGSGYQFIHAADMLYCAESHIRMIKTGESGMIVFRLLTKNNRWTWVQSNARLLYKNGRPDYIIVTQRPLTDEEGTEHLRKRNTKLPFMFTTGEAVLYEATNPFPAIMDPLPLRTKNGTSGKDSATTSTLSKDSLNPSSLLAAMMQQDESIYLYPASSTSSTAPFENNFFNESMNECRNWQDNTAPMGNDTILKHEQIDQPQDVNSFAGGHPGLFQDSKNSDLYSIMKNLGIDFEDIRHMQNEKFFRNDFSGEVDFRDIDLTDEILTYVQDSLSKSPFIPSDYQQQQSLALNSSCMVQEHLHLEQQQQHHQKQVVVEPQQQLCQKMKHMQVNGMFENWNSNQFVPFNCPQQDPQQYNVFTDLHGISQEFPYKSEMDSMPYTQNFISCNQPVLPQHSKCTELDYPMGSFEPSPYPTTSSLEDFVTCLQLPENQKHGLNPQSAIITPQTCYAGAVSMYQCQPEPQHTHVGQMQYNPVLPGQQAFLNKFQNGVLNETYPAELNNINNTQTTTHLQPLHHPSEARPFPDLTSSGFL

Regarding `Sc1ccccc1`, the Potency result in assay [1], in [2], in assay [5], in assay [6] and in assay [7] was “inactive” in each case. The compound was called inactive in assay [3] and in assay [4]. In addition, the Potency in assay [8] was 44.3 µM (active) and inactive.
Consider `CNC(=O)Oc1cccc2ccccc12`, for which the Potency entry in [1], in assay [6], in assay [7] and in assay [8] was “inactive” each time. Also, the Potency in [2] is 5.31 µM (active) and 54 µM (active) and 27.3 µM (active). The outcome in [3] and in assay [4] was inactive.
For the compound `NNc1ccccc1`, the Potency entry in [1], in assay [5], in assay [6], in assay [7] and in [8] was “inactive” in each case. Also, the outcome in [3], in assay [9] and in assay [4] was inactive. The Potency in [10] is 13.8 µM (active) and inactive.
Turning to `CC(C)(C)C(=O)CCl`, the Potency entry in assay [1], in [10], in assay [5], in assay [6] and in [8] was “inactive” throughout. Moreover, the call in assay [3], in assay [9] and in assay [4] was inactive.
For the compound `CSc1nnc(C(C)(C)C)c(=O)n1N`, the result in assay [3] and in [4] was inactive. For the same compound, the Potency entry in [5], in assay [6], in assay [7] and in assay [8] was “inactive” throughout.
Consider `CCCCCCCCCCCCCCCCCC(=O)O`, for which the Potency entry in assay [1], in assay [5] and in [6] was “inactive” throughout. Moreover, the call in [3] and in assay [4] was inactive.
Consider `CC(C)CCCCCCOC(=O)c1ccccc1C(=O)OCCCCCCC(C)C`, for which the Potency result in assay [1], in assay [2], in assay [5], in assay [6] and in [8] was “inactive” each time. The compound was classed as inactive in [3] and in assay [4].
Take `Nc1ccc([As](=O)(O)O)cc1`: the Potency entry in [1], in assay [10], in assay [5], in assay [6] and in assay [8] was “inactive” each time. Further, the result in [3], in assay [9] and in [4] was inactive.
Turning to `COc1cc(-c2ccc(N)c(OC)c2)ccc1N`, the Potency entry in [1], in [6] and in assay [8] was “inactive” in each case. In addition, the result in [3], in [9] and in [4] was inactive.
On to `Cc1ccccc1N`, for which the Potency result in assay [1], in [2], in [5], in assay [6], in assay [7] and in assay [8] was “inactive” throughout. In addition, the compound was called inactive in assay [3] and in assay [4].
For the compound `Oc1ccc(Cl)cc1`, the Potency result in assay [1], in [2], in assay [5], in assay [6], in [7] and in assay [8] was “inactive” each time. Further, the outcome in assay [3] and in assay [4] was inactive.
Consider `Clc1cnc(Oc2ccc(Oc3ncc(Cl)cc3Cl)cc2)c(Cl)c1`, for which the Potency entry in [1], in assay [2], in assay [6] and in assay [8] was “inactive” each time. In addition, the result in assay [3], in assay [9] and in assay [4] was inactive.
Regarding `Cl/C=C/Cl`, the Potency entry in assay [1], in assay [2], in assay [5], in assay [6] and in assay [8] was “inactive” in each case. Further, the result in assay [3] and in assay [4] was inactive.
As to `Cc1cccc(N)c1`, the Potency result in assay [1], in assay [10], in [5], in assay [6], in [7] and in assay [8] was “inactive” each time. In addition, the call in assay [3], in assay [9] and in [4] was inactive.
With `O=C(O)C1C(C(=O)O)C2(Cl)C(Cl)=C(Cl)C1(Cl)C2(Cl)Cl` (stereo not given), the Potency result in assay [1], in [2], in [5], in assay [6] and in assay [8] was “inactive” each time. Further, the outcome in assay [3] and in assay [4] was inactive.
On to `Cc1cc(Cl)ccc1OC(C)C(=O)O` (stereo not given), for which the Potency entry in assay [1], in assay [2], in [5], in [6] and in assay [8] was “inactive” throughout. In addition, the compound was called inactive in [3] and in assay [4].
On to `O=C(O)C(Br)Br`, for which the Potency entry in assay [1], in assay [10], in assay [6], in assay [7] and in assay [8] was “inactive” throughout. Further, the call in [3], in [9] and in assay [4] was inactive. Moreover, the Potency in assay [5] was 86.3 nM (active).
For `Nc1ccc(N)cc1`, the Potency entry was “inactive and 54.7 µM (active) and 43.3 µM (active)” in assay [1]; 8.67 µM (active) and 10.6 µM (active) in assay [5]. For the same compound, the compound was called inactive in assay [3], in assay [9] and in [4]. Moreover, the Potency entry in assay [6] and in assay [7] was “inactive” in each case.
Regarding `OCCCCO`, the Potency entry in assay [1], in [2], in [5], in [6], in assay [7] and in assay [8] was “inactive” in each case. Also, the compound was called inactive in [3] and in assay [4].
Consider `Nc1nc(N)nc(NC2CC2)n1`, for which the Potency entry in assay [1], in [2] and in [6] was “inactive” throughout. Further, the result in [3] and in assay [4] was inactive. In assay [8], the Potency entry was “inactive and 43.6 µM (active)”.
`C/C=C/c1ccc2c(c1)OCO2`: the Potency entry in assay [1], in assay [5], in assay [6], in assay [7] and in assay [8] was “inactive” throughout. Also, the call in assay [3], in assay [9] and in [4] was inactive.
Regarding `CCOC(=O)CC(SP(=O)(OC)OC)C(=O)OCC` (stereo not given), the Potency entry in assay [1], in assay [2], in [6], in assay [7] and in [8] was “inactive” throughout. Also, the outcome in assay [3], in assay [9] and in assay [4] was inactive.
As to `Nc1cccc(Cl)c1`, the Potency entry in assay [1], in assay [5] and in assay [6] was “inactive” in each case. Further, the result in [3], in assay [9] and in assay [4] was inactive.
`CCOc1ccc(N)cc1`: the Potency entry in [1], in assay [6], in [7] and in assay [8] was “inactive” each time. In addition, in assay [2], the Potency was 48.7 µM (active) and inactive. Further, the outcome in assay [3] and in [4] was inactive.
Regarding `C=CC(=O)OCC(CC)CCCC` (stereo not given), the Potency entry in [1], in assay [2], in assay [5], in assay [6] and in assay [8] was “inactive” each time. Further, the compound was classed as inactive in assay [3] and in [4].
As for `CNCC(O)c1ccc(O)cc1` (stereo not given), the Potency result in [1], in assay [2], in assay [6] and in assay [8] was “inactive” each time. Besides, the call in assay [3], in [9] and in assay [4] was inactive.
